Test results: PubChem BioAssay AID435003 (Sanford-Burnham Center for Chemical Genomics, 2010)
Among all 330,000 compounds or so, about 1,700 (0.52%) were called active. The sample as a whole holds a higher share of actives than the screen did. Unmarked numbers belong to inactive results. No stated cut-off is given here; in the data, active means inhibition above about 50%; inactive means the rest.

Assay: lowers stimulated NF-kB reporter luminescence – cell-based, uHTS, TCR NF-kB activation inhibitor project, primary screen (AID 435003)
Details: Jurkat, PMA/ionomycin-induced NF-kB luciferase reporter, at 4 µM, stronger effect = higher value
For `COc1ccccc1-c1nnc2n1N=C(c1ccc(OC(F)F)c(OCC3CC3)c1)CS2`, the inhibition was 21.8%.
For `CN(NC(=O)c1ccccc1)c1nc2ccccc2nc1C(F)(F)F`, the inhibition was 40.2%.
With `NC1=NC2(CCCCC2)N(c2ccc(F)cc2F)C(N)=N1` the inhibition was 2.27%.
Compound `O=C(CN1C(=O)c2ccccc2S1(=O)=O)NC1CCCCC1` has an inhibition of -1.51%.
Compound `O=C(O)c1cc2c(cc1NC(=O)c1c(F)cccc1Cl)OCCCO2` has an inhibition of 17.5%.
Work on `COc1ccc(C)cc1NC(=O)C(OC(=O)c1cccc(S(=O)(=O)N(C)c2ccccc2)c1)c1ccccc1` (centres undefined) yielded an inhibition of 10.1%.
`CCN(CC)CCn1cnc2c1c(=O)[nH]c(=O)n2Cc1ccccc1` gave an inhibition of -2.97%.
Compound `COc1ccc(CNC(=O)C2CCN(S(C)(=O)=O)CC2)cc1` has an inhibition of 11.1%.
With `C/C(=N\NC(=O)c1ccccc1F)c1ccccn1` the inhibition was 90.2% (active).
`O=C1CC[C@H](O)CCN1[C@H](CSc1ccc(Br)cc1)Cc1ccccc1` showed an inhibition of -3.24%.
For `COc1ccc2c(CC(=O)N3CCc4cc(OC)c(OC)cc4C3)coc2c1`, the inhibition was 15.9%.
`COc1ccccc1N1CCN(S(=O)(=O)c2ccc(Cl)cc2)CC1` gave an inhibition of -16.1%.
With `CCOc1[nH]n(-c2ccc(Cl)cc2)c(=O)c1C=Nc1ccc(O)cc1` the inhibition was 56.7% (active).
`CSc1ccc(S(=O)(=O)Nc2cccc(F)c2)cc1` showed an inhibition of -8.25%.
With `CC(C)(C)c1ccc(Oc2ccc(N)cc2)cc1` the inhibition was 84.9% (active).
In the case of `Cc1cccc(OCC(=O)NC2CC(C)(C)NC(C)(C)C2)c1`, the inhibition is reported as 23.8%.
In the case of `CCCN(CC1CC1)C(=O)COC(=O)c1ccc(C)cc1O`, the inhibition is reported as -1.18%.
With `COC(=O)Cc1[nH]n(-c2nc3ccccc3s2)c(=O)c1C(C)=Nc1ccc(OC)cc1` the inhibition was 60.8% (active).
For `C[C@@H]1C[C@@H]2O[C@H]2/C=C\C=C\C(=O)Cc2c(Cl)c(O)cc(O)c2C(=O)O1`, the inhibition was 56% (active).
For `Cc1ccc(-c2cc(=O)c3ccc(F)cc3[nH]2)cc1`, the inhibition was 14.5%.
Compound `Cc1noc(C)c1C(=O)N(CC(=O)NC1CCCC1)Cc1ccccc1F` has an inhibition of -8.54%.
In the case of `C=CCn1c(C)cc(C2=NNC(=NCC)SC2)c1C`, the inhibition is reported as 67.2% (active).
With `CSc1nc2ccc(NC(=O)c3c(F)cccc3F)cc2s1` the inhibition was -93.5%.
With `c1ccc(-n2cccc2)c(N2CCCCC2)c1` the inhibition was 6.35%.
Compound `CC(C)CC[n+]1ccn(C2=C([O-])c3ccccc3C(=O)/C2=N\S(=O)(=O)c2ccccc2)c1` has an inhibition of 6.27%.
For `COc1ccc(C)c(Cn2c(-c3nonc3N)nc3ccccc32)c1`, the inhibition was 65.7% (active).
For `CCOc1ccc(/C=N/NC(N)=S)cc1`, the inhibition was -13%.
For `CCOC(=O)c1cccc(NC(=O)C2CCN(c3ncnc4c3nc3n4CCCCC3)CC2)c1`, the inhibition was 12.1%.
`CCN(CC)CCCNC(=O)c1cc2c(=O)[nH]c3ccc(C)cc3c2s1` showed an inhibition of -1.96%.
In the case of `O=C(CCC1CCN(C(=O)c2cccc(Cl)c2F)CC1)Nc1ccccc1`, the inhibition is reported as 2.28%.
`Cc1ccc(F)cc1S(=O)(=O)Nc1cccc(C(=O)N2CCCC(C(N)=O)C2)c1` (centres undefined) showed an inhibition of 12.4%.
Work on `Cc1nc2ccccc2nc1N/N=C/c1ccc(O)cc1O` yielded an inhibition of 20.4%.
In the case of `O=C(/C=C/c1ccc([N+](=O)[O-])o1)NNC(=O)c1ccc(F)cc1`, the inhibition is reported as 75.6% (active).
For `CC(C)c1ccc(-c2noc(C3CCCN(S(C)(=O)=O)C3)n2)cc1` (centres undefined), the inhibition was -30.6%.
With `CCCCC(=O)Nc1ccc2c(c1)C(=O)NC2=O` the inhibition was 7.09%.
`CN(NC(=O)c1ccccc1F)c1nc(C(F)(F)F)nc2ccccc12` showed an inhibition of 35.5%.
In the case of `COc1ccc(OC)c(CCNC(=O)CCn2ccc3cc(S(=O)(=O)N4CCCC4)ccc32)c1`, the inhibition is reported as 4.04%.
Compound `CCc1ccc(NC(=O)Cn2nnc(C(=O)NCc3ccc(OC)cc3)c2N)cc1` has an inhibition of 13.8%.
`COc1ccccc1C1CCN(c2ccc([N+](=O)[O-])cn2)CC1` showed an inhibition of 1.45%.
`COc1ccc(NC(=O)c2nc(-n3nc(C)cc3C)ccc2Cl)cc1Cl` showed an inhibition of -8.27%.
`CCCC(C(=O)NC1CCCC1)N(C(=O)Cn1nnc(-c2ccc(C)o2)n1)c1cccc(O)c1` (centres undefined) gave an inhibition of 7.15%.
For `CN=c1scc(-c2cc(OC)ccc2OC)n1/N=C/c1c(C)[nH]c2ccccc12`, the inhibition was -10.3%.
In the case of `O=C(N/N=C/c1ccc(O)c(O)c1)C1c2ccccc2Oc2ccccc21`, the inhibition is reported as 2.58%.
`Cc1c(C)c2cc3c4c(oc3c(C)c2oc1=O)CCCC4` showed an inhibition of -27.9%.
Compound `COc1cccc(Oc2ccc(N)cc2)c1` has an inhibition of 0.758%.
In the case of `CC1CC(C)CN(C(=O)CCNC(=O)Cn2cnc3ccccc3c2=O)C1` (centres undefined), the inhibition is reported as -7.78%.
Work on `O=C(Nc1ccc(Cl)cc1)C1c2cccc[n+]2CC(=O)N1Cc1ccc2c(c1)OCO2` (centres undefined) yielded an inhibition of -3.1%.
Compound `COC(=O)C1=NN(c2ccccc2)C2C(=O)N(c3ccccc3OC)C(=O)C12` (centres undefined) has an inhibition of 25.7%.
With `Cc1ccc2c(c1)N(CC(=O)NCCCN1CCCCC1)C(=O)c1cccnc1O2` the inhibition was -8.41%.
For `CCn1c(/C=C/c2ccc([N+](=O)[O-])o2)nc2ccccc2c1=O`, the inhibition was 54.7% (active).
`Cc1ccc(NC(=O)Cn2nnc(C(=O)NCc3ccco3)c2N)c(C)c1` gave an inhibition of -3.15%.
Work on `O=S(=O)(c1ccc(Sc2nnc3ccccn23)nc1)N1CCOCC1` yielded an inhibition of -12%.
`C=CCN(c1ccc(C(N)=O)cc1)S(C)(=O)=O` showed an inhibition of -12.3%.
With `Cc1ccc(-n2ncc3c2CC(C)(C)CC3NC(=O)Cc2c(C)noc2C)cc1` (centres undefined) the inhibition was 50.6% (active).
In the case of `CC1(C(=O)O)CCC(C(=O)Nc2ccc(Cl)c(Cl)c2)C1(C)C` (centres undefined), the inhibition is reported as -8.65%.
Compound `CC1CCCN(C(=O)CN2C(=O)c3ccccc3S2(=O)=O)C1` (centres undefined) has an inhibition of -25%.
In the case of `COc1ccc2cc1Oc1ccc(cc1)C[C@H]1c3cc(c(OC)cc3CCN1C)Oc1c(O)c(OC)cc3c1[C@H](C2)N(C)CC3`, the inhibition is reported as 81.7% (active).
`CCOc1ccc(N/C=C/C(=O)c2ccccc2)cc1` showed an inhibition of -132%.
For `COc1ccccc1C1C2=C(COC2=O)Nc2cc3c(cc21)OCO3` (centres undefined), the inhibition was 70.3% (active).
